# Laboratory results as given in PMC7862700, “An all-to-all approach to the identification of sequence-specific readers for epigenetic DNA modifications on cytosine”.
# Assays:
# Assay in all cases: DAPPL (digital affinity profiling via proximity ligation, sequencing); 10 mM Tris-HCl pH 7.5, 50 mM NaCl, 1 mM DTT, 4% glycerol, room temperature, 30 min; GST-TFs on glutathione beads, 16-mer random dsDNA library, 0.1% formaldehyde crosslink after washing; high values mean tight binding
# FLI1 = target: T1, FLI1 (Homo sapiens, UniProt Q01543 1-452); conditions: protein: recombinant; tags: N-terminal GST; dsDNA, one strand shown
# T1 sequence: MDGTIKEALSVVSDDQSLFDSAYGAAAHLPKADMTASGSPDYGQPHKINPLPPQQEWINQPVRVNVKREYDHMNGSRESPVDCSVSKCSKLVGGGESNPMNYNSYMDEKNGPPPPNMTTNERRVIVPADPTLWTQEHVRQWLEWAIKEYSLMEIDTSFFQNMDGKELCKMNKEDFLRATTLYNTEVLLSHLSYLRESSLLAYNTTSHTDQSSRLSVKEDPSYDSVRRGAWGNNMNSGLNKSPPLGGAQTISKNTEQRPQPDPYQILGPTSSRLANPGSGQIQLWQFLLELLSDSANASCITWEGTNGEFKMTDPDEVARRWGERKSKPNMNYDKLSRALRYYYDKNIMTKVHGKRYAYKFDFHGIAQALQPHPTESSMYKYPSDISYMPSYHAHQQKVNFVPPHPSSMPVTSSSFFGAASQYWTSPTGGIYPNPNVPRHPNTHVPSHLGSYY
# Outline: (§1)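 GST fusions of human transcription factors were expressed in yeast and captured with glutathione beads. Once given DNA barcodes and pooled alongside a tag-only sample, they were incubated for 30 min at room temperature with 200 nmole of a random double-stranded 16-mer DNA library in Tris/NaCl/DTT/glycerol buffer, then washed, crosslinked (0.1% formaldehyde), proximity-ligated, PCR-amplified and sequenced on an Illumina NextSeq500. The binding signal of each hexamer is its read frequency for a factor divided by its frequency for the tag-only sample.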
# ELK1 = target: T2, ELK1 (Homo sapiens, UniProt P19419 1-428); conditions: protein: recombinant; tags: N-terminal GST; dsDNA, one strand shown
# T2 sequence: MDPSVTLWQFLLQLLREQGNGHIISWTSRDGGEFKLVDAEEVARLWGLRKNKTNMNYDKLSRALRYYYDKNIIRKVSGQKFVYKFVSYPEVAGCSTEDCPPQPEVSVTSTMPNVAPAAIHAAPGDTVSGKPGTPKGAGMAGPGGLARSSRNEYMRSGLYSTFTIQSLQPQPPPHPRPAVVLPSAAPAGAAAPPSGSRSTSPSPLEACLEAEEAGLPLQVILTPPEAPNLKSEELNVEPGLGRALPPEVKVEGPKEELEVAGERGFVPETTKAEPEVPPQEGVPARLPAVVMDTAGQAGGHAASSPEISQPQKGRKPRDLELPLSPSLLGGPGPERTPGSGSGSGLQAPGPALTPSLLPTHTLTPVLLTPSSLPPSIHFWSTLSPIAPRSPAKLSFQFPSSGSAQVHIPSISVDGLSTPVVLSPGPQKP
# Outline: as §1
# GABPA = target: T3, GABPA (Homo sapiens, UniProt Q06546 1-454); conditions: protein: recombinant; tags: N-terminal GST; dsDNA, one strand shown
# T3 sequence: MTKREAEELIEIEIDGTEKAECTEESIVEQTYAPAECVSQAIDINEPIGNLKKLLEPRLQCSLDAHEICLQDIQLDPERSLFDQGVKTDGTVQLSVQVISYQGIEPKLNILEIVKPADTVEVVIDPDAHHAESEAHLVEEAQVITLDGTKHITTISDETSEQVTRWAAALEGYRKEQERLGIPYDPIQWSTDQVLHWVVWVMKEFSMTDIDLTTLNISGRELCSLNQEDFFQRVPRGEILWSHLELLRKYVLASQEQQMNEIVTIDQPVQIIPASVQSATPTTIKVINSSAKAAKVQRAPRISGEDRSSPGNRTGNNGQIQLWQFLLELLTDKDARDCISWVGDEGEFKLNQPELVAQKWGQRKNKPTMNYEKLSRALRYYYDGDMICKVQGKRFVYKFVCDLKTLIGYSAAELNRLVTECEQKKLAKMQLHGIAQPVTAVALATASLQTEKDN
# Outline: as §1
# ERG = target: T4, ERG (Homo sapiens, UniProt P11308 1-479); conditions: protein: recombinant; tags: N-terminal GST; dsDNA, one strand shown
# T4 sequence: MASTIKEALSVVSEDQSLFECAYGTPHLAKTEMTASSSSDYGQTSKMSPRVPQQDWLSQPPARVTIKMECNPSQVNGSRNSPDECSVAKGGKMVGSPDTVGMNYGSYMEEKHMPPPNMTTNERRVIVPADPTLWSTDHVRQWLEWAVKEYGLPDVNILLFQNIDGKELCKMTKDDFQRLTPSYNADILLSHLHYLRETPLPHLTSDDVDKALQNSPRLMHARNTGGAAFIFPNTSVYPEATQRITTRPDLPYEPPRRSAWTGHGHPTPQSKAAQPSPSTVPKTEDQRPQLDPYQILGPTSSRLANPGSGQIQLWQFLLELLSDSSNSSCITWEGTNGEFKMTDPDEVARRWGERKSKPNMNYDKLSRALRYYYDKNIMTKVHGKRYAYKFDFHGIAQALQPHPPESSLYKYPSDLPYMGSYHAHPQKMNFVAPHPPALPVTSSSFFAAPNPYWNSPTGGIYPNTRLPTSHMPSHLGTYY
# Outline: as §1
# ELF1 = ELF1 (Homo sapiens, UniProt P32519 1-619); conditions: protein: recombinant; tags: N-terminal GST; dsDNA, one strand shown
# Outline: as §1
# EHF = target: T5, EHF (Homo sapiens, UniProt Q9NZC4 1-300); conditions: protein: recombinant; tags: N-terminal GST; dsDNA, one strand shown
# T5 sequence: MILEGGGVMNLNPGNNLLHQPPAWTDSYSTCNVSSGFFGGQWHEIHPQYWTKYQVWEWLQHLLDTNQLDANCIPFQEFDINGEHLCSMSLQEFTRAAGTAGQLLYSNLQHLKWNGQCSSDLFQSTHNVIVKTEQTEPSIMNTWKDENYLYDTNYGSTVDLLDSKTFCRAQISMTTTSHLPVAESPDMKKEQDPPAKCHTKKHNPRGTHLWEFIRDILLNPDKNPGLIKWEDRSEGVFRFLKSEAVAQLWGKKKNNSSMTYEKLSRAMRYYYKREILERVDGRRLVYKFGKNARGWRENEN
# Outline: as §1
# SPI1 = SPI1 (Homo sapiens, UniProt P17947 1-270); conditions: protein: recombinant; tags: N-terminal GST; dsDNA, one strand shown
# Outline: as §1
# SPIB = SPIB (Homo sapiens, UniProt Q01892 1-262); conditions: protein: recombinant; tags: N-terminal GST; dsDNA, one strand shown
# Outline: as §1
# ELK3 = target: T6, ELK3 (Homo sapiens, UniProt P41970 1-407); conditions: protein: recombinant; tags: N-terminal GST; dsDNA, one strand shown
# T6 sequence: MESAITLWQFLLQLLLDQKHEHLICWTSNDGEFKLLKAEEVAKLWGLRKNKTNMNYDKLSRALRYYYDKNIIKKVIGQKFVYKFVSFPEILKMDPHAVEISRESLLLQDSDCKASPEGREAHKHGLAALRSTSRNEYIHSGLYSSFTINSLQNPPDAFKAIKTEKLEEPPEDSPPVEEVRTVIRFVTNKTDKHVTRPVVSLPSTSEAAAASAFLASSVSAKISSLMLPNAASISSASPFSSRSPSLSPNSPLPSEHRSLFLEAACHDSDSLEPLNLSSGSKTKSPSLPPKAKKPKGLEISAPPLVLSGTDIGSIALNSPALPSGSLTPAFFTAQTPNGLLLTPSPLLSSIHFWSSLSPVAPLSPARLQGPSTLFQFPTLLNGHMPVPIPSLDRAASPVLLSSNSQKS
# Outline: as §1
# FEV = target: T7, FEV (Homo sapiens, UniProt Q99581 1-238); conditions: protein: recombinant; tags: N-terminal GST; dsDNA, one strand shown
# T7 sequence: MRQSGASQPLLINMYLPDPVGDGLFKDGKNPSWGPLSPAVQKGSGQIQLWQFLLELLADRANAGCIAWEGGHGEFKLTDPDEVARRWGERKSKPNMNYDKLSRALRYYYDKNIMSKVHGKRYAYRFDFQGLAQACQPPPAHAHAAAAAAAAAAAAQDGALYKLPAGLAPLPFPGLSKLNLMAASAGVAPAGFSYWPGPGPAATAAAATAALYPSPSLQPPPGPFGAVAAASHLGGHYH
# Outline: as §1
# ETV5 = ETV5 (Homo sapiens, UniProt P41161 1-510); conditions: protein: recombinant; tags: N-terminal GST; dsDNA, one strand shown
# Outline: as §1
# HSF1 = HSF1 (Homo sapiens, UniProt Q00613 1-529); conditions: protein: recombinant; tags: N-terminal GST; chain copies: 3; dsDNA, one strand shown
# Outline: as §1
# SPIC = target: T8, SPIC (Homo sapiens, UniProt Q8N5J4 1-248); conditions: protein: recombinant; tags: N-terminal GST; dsDNA, one strand shown
# T8 sequence: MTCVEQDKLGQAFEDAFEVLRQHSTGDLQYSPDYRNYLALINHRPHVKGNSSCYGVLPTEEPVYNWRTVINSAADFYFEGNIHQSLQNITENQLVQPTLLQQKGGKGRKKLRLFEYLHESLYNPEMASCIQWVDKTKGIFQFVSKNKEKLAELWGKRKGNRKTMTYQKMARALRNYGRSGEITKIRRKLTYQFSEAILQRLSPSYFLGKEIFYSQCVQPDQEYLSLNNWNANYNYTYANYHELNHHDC
# Outline: as §1
# ELF4 = ELF4 (Homo sapiens, UniProt Q99607 1-663); conditions: protein: recombinant; tags: N-terminal GST; dsDNA, one strand shown
# Outline: as §1
# ELK4 = target: T9, ELK4 (Homo sapiens, UniProt P28324-2 1-405); conditions: protein: recombinant; tags: N-terminal GST; dsDNA, one strand shown
# T9 sequence: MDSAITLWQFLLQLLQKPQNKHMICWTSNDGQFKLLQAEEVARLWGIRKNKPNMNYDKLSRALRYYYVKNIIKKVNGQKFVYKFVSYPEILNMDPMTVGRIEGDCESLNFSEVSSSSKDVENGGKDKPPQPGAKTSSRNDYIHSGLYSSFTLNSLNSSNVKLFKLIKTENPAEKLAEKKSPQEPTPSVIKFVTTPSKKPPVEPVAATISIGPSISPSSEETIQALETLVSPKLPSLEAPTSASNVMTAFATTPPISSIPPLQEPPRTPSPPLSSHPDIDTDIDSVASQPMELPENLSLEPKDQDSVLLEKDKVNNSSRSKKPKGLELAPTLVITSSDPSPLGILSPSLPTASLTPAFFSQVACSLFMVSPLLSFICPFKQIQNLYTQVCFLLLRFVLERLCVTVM
# Outline: as §1
# ETV2 = target: T10, ETV2 (Homo sapiens, UniProt O00321 1-342); conditions: protein: recombinant; tags: N-terminal GST; dsDNA, one strand shown
# T10 sequence: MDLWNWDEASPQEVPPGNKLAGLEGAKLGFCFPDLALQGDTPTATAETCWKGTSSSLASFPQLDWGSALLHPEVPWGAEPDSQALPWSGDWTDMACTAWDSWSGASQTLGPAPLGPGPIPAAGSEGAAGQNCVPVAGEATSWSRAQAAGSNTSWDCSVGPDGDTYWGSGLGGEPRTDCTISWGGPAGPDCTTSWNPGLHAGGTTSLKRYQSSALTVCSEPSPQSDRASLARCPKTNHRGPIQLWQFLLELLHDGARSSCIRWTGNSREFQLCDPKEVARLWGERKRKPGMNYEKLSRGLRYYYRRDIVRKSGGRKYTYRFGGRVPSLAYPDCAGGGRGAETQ
# Outline: as §1
# ELF3 = target: T11, ELF3 (Homo sapiens, UniProt P78545 1-371); conditions: protein: recombinant; tags: N-terminal GST; dsDNA, one strand shown
# T11 sequence: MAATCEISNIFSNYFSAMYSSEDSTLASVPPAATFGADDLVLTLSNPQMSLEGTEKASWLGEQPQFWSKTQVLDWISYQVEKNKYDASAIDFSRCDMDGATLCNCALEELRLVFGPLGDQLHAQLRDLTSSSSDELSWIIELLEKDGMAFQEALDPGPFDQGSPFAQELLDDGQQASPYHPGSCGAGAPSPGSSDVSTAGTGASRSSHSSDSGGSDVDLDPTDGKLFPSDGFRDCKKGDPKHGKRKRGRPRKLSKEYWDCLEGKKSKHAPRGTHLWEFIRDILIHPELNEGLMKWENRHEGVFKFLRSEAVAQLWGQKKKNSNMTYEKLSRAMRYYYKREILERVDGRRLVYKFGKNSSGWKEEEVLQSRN
# Outline: as §1
# ETV1 = ETV1 (Homo sapiens, UniProt P50549 1-477); conditions: protein: recombinant; tags: N-terminal GST; dsDNA, one strand shown
# Outline: as §1
# Chain of SPIB (Q01892 whole entry): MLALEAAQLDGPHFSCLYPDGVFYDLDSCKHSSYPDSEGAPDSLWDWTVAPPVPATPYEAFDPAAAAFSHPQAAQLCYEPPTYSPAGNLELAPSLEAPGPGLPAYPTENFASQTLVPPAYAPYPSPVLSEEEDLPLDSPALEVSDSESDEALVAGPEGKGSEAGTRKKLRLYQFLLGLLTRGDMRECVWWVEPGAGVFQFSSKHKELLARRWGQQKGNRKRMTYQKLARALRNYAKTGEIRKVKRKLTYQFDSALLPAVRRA
# Chain of ETV1 (P50549 whole entry): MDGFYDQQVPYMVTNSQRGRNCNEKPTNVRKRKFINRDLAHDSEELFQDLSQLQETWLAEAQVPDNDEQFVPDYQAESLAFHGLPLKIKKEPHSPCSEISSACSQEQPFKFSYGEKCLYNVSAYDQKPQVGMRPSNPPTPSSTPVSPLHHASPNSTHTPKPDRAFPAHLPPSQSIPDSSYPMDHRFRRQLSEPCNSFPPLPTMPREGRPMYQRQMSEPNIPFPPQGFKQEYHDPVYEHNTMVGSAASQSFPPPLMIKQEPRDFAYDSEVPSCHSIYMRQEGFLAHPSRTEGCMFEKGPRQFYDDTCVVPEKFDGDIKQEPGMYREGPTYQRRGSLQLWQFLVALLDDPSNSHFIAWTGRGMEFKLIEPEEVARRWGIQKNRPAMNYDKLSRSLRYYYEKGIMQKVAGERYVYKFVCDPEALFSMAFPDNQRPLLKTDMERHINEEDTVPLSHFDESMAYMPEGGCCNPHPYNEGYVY
# Chain of ELF1 (P32519 whole entry): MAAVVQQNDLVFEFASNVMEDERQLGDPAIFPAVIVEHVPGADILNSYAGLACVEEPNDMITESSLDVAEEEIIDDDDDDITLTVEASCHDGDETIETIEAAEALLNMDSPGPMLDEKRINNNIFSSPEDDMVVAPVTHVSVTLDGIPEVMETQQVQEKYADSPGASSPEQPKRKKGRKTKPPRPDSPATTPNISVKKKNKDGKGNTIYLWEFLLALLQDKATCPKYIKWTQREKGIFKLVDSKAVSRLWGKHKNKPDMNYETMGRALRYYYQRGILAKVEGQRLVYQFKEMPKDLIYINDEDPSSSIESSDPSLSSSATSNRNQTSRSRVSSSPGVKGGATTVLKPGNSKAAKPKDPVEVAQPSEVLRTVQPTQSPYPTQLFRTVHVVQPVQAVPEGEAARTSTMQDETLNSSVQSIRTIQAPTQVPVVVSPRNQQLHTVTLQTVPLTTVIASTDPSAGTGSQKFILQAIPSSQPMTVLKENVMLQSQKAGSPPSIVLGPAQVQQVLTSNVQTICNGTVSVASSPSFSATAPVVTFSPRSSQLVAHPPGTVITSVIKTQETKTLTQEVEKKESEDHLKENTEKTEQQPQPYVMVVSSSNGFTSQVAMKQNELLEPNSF
# Chain of ELF4 (Q99607 whole entry): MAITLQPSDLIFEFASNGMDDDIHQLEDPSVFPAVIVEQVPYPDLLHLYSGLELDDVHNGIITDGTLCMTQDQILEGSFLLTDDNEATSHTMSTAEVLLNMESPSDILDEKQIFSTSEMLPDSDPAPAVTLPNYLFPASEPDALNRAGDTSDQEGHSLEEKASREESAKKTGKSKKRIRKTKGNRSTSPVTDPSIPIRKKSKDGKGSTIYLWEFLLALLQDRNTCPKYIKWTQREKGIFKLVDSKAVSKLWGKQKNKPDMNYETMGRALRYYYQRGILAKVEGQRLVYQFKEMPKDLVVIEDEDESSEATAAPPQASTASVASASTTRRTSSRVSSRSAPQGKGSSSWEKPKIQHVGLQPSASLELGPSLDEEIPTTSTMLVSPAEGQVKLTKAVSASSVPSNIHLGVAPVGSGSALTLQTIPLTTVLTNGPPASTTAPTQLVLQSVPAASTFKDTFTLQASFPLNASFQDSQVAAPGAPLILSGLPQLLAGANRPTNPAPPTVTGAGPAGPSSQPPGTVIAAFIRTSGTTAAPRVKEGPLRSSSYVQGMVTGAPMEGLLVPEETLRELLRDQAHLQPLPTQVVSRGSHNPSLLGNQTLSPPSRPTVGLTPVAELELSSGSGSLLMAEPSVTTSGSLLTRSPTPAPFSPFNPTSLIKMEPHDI
# Chain of ETV5 (P41161 whole entry): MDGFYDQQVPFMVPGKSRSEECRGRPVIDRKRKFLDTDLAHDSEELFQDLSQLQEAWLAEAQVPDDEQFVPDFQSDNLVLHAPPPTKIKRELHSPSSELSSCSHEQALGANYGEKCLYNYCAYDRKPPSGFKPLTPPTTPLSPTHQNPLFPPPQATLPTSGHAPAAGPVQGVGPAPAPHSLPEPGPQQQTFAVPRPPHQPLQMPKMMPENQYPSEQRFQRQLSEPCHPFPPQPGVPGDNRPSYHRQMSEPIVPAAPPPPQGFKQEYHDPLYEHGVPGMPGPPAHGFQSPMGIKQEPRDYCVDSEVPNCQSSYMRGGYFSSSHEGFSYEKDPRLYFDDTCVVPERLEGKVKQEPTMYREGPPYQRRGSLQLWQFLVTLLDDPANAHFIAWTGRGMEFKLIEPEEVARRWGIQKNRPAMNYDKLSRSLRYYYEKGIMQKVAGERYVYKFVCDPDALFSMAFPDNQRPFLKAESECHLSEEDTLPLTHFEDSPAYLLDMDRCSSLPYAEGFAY
# Chain of HSF1 (Q00613 whole entry): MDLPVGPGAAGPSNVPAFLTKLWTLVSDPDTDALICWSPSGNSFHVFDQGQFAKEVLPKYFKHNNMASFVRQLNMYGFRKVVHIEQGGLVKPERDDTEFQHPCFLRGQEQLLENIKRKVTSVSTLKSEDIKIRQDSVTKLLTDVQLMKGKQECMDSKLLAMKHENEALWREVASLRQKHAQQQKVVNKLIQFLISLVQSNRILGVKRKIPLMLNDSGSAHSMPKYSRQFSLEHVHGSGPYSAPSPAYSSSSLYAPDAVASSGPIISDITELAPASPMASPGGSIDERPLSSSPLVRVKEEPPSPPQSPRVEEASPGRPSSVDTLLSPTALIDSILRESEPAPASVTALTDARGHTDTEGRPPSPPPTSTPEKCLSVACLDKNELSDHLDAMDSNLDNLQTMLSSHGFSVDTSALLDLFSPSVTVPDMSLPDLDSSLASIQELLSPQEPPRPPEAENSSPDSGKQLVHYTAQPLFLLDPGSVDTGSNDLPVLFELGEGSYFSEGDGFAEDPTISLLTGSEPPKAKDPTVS
sequence,measurement,setting,value
TGCAAC,binding signal,FLI1,"1.27 fold enrichment (6-mer frequency, TF over GST control)"
same,binding signal,ELK1,"1.32 fold enrichment (6-mer frequency, TF over GST control)"
same,binding signal,GABPA,"1.4 fold enrichment (6-mer frequency, TF over GST control)"
same,binding signal,ERG,"1.41 fold enrichment (6-mer frequency, TF over GST control)"
same,binding signal,ELF1,"1.35 fold enrichment (6-mer frequency, TF over GST control)"
same,binding signal,EHF,"1.36 fold enrichment (6-mer frequency, TF over GST control)"
same,binding signal,SPI1,"1.28 fold enrichment (6-mer frequency, TF over GST control)"
same,binding signal,SPIB,"1.34 fold enrichment (6-mer frequency, TF over GST control)"
same,binding signal,ELK3,"1.43 fold enrichment (6-mer frequency, TF over GST control)"
same,binding signal,FEV,"1.39 fold enrichment (6-mer frequency, TF over GST control)"
same,binding signal,ETV5,"1.3 fold enrichment (6-mer frequency, TF over GST control)"
same,binding signal,HSF1,"1.06 fold enrichment (6-mer frequency, TF over GST control)"
same,binding signal,SPIC,"1.19 fold enrichment (6-mer frequency, TF over GST control)"
same,binding signal,ELF4,"1.3 fold enrichment (6-mer frequency, TF over GST control)"
same,binding signal,ELK4,"1.46 fold enrichment (6-mer frequency, TF over GST control)"
same,binding signal,ETV2,"1.31 fold enrichment (6-mer frequency, TF over GST control)"
same,binding signal,ELF3,"1.42 fold enrichment (6-mer frequency, TF over GST control)"
same,binding signal,ETV1,"1.4 fold enrichment (6-mer frequency, TF over GST control)"
